Among all 190,000 compounds or so, about 790 (0.42%) were called active. Many of the other results were omitted from the sample, so actives are more common in it than they were. Unmarked numbers belong to inactive results.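 How the source made its calls: active means inhibition above a set limit, the median over all tested compounds plus 3 SD (cut at about 9.5% in these data); inconclusive means no clear call, values can overlap the other calls; inactive means the rest.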
system: HMG-CoA reductase (Enterococcus faecalis, mvaE); experiment: inhibitors of E. faecalis class II HMGR, primary screen, biochemical, Enterococcus faecalis (AID 1066);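 further: enzyme runs in reverse so mevalonate oxidation gives rising NADPH absorbance; 0% = complete reaction with DMSO and 100% = background rate lacking mevalonate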; conditions: purified E. faecalis HMGR, NADPH absorbance 340 nm kinetic; at 10 µM; hits give high values

| Compound | inhibition |
| --- | --- |
| O=C(CCn1c(=S)[nH]c2ccccc2c1=O)NCCCN1CCCC1=O | -5.44% |
| O=C(c1ccccc1)c1ccc(OC(=O)N2CCCC2)cc1 | -3.15% |
| CNCC(O)CN1CCN(c2ccccc2OC)CC1 (stereo not drawn) | -5.06% |
| CCN(CC)c1ccc(S(=O)(=O)N2CCOCC2)cc1NC(=O)CSc1cccc[n+]1[O-] | -6.45% |
| CC(NC(=O)CSc1nc2c(cc1C#N)CN(C)CC2)c1ccccc1 (stereo not drawn) | -4.51% |
| COc1ccccc1C(=O)NNC(=O)c1ccc(NC(=O)c2ccccc2)cc1 | 15.3% (active) |
| CCOC(=O)Cc1csc(NC(=O)Nc2ccccc2)n1 | 12.1% (active) |
| COc1ccc(C(=O)NC2CCN(C(=S)NCCc3ccccc3)CC2)cc1 | 16.3% (active) |
| CCC(=O)Nc1sc(C(=O)Nc2ccccc2)c(C)c1C(=O)OC | 13% (active) |
| CN(CC(=O)Nc1ccccc1[N+](=O)[O-])Cc1ccc(Br)cc1 | -2.46% |
| CCOc1ccc(NC(=O)CN2CCN(CC(=O)Nc3ccc(OC)cc3)CC2)cc1 | 11.1% (active) |
| CCOC(=O)CNC(=O)CN1C(=O)CCSc2ccccc21 | 0.21% |
| O=C(Nc1ccccc1)N1CCN(C(=O)Nc2ccccc2)CC1 | -2.68% |
| CCOC(=O)c1c(NC(=O)c2cccs2)sc(C)c1C | 0.72% |
| CC(OC(=O)CCc1nc(=O)c2ccccc2n1C)C(=O)NCc1ccc2c(c1)OCO2 (stereo not drawn) | 2.38% |
| CCN1/C(=C/c2ccc3ccc(C)cc3[n+]2CC)Sc2ccccc21 | -2.41% |
| COc1ccccc1CC(NC(C)=O)C(=O)NC1CCN(C(=O)Nc2ccccc2Cl)CC1 (stereo not drawn) | -1.31% |
| CC1=NN(C(=O)c2ccccc2Br)C(O)(c2cccnc2)C1 (stereo not drawn) | 0.91% |
| N#CC(=C1SC=CS1)c1nc(-c2ccccc2)cs1 | -4.9% |
| CCOc1ccccc1N1CCN(C(=S)Nc2ccc(S(N)(=O)=O)cc2)CC1 | -3.56% |
| C/C(=N/NC(=O)c1ccc(NC(=O)c2ccc(F)cc2)cc1)c1ccccc1 | -3.05% |
| CC1=NN(C(=O)c2ccc(Br)cc2)C(O)(c2ccccc2)C1 (stereo not drawn) | 3.11% |

| Compound | inhibition |
| --- | --- |
| Cc1cc(C)cc(NC(=S)NCCCN2CCOCC2)c1 | -2.33% |
| CC(=O)N/C(=C/c1ccc(OC(F)F)cc1)C(=O)O | 0.04% |
| C=CCN(CC=C)CCOc1ccccc1[N+](=O)[O-] | -2.7% |
| Fc1ccccc1CNC(=S)Nc1ccc(Cl)cc1 | -0.98% |
| Cc1cccc(-c2nc3ccccc3c(=O)n2NC(=O)Cc2ccc(Cl)cc2)c1 | 2.94% |
| CCNC(=O)N1c2ccccc2Sc2ccccc21 | -0.32% |
| COc1ccc(N2C(=O)C(Cc3ccccc3)NC2=S)cc1 (stereo not drawn) | -5.65% |
| CN1CCN(C(CNS(=O)(=O)c2cccs2)c2cccnc2)CC1 (stereo not drawn) | -4.32% |
| C/C(CC(=O)Nc1cccc(F)c1)=N\NC(=O)C(=O)NC1CCCCC1 | -2.25% |
| CCOC(=O)C1(Cc2cccc(OC)c2)CCN(C(C)CC(C)(C)O)CC1 (stereo not drawn) | -0.39% |
| CCCn1c(=S)[nH]c2ccc(C(F)(F)F)cc21 | -3.38% |
| COC(=O)C1=C(C)N(c2ccc(C)cc2)/C(=C/c2ccc(O)cc2)C1=O | 1.84% |
| COc1cc(Cl)c(C)cc1NC(=O)[C@@H]1CCCN1C(=O)c1cccs1 | -6.68% |
| CCOC(=O)C1(O)CC(C)=NN1C(=O)c1cccc(Br)c1 (stereo not drawn) | 16.5% (active) |
| NNC(=O)C1CC(O)CN1S(=O)(=O)c1ccc(Cl)cc1 (stereo not drawn) | -8.75% |
| N#CC(=C1CCCC1)c1nc(-c2ccc(Cl)cc2)cs1 | 25.7% (active) |
| CC(C)OC(=O)CN1C(=O)c2ccccc2C1=O | 0.65% |
| CN(CC(=O)Nc1ccccc1F)CC(=O)Nc1ccccc1Br | 9.9% (active) |
| COc1ccc(-c2cc(-c3ccc(N)cc3)nc(N)c2C#N)cc1OC | 11.6% (active) |
| Cc1ccc(NC(=O)Nc2cccc(C(F)(F)F)c2)nc1 | -0.23% |
| CCCOCC(O)CC(CC)C(=O)NNC(=S)Nc1ccccc1 (stereo not drawn) | -0.14% |
